Only a selection was taken, and hits are over-represented in it overall.
KDM5B inhibitor: inhibitors of human KDM5B histone demethylase; Potency, µM (doses to about 57.7 µM), most hits filed as inhibitors; 2.6% of 220,000 active; KDM5B demethylase, FDH-coupled NADH fluorescence (FDH is formaldehyde dehydrogenase); Q9UGL1; active = well fitted inhibition curve with a large enough effect; note: 0% is about no effect; nearly all actives have a fitted effect of over 70% in size
Target sequence (Q9UGL1 whole entry, looked up): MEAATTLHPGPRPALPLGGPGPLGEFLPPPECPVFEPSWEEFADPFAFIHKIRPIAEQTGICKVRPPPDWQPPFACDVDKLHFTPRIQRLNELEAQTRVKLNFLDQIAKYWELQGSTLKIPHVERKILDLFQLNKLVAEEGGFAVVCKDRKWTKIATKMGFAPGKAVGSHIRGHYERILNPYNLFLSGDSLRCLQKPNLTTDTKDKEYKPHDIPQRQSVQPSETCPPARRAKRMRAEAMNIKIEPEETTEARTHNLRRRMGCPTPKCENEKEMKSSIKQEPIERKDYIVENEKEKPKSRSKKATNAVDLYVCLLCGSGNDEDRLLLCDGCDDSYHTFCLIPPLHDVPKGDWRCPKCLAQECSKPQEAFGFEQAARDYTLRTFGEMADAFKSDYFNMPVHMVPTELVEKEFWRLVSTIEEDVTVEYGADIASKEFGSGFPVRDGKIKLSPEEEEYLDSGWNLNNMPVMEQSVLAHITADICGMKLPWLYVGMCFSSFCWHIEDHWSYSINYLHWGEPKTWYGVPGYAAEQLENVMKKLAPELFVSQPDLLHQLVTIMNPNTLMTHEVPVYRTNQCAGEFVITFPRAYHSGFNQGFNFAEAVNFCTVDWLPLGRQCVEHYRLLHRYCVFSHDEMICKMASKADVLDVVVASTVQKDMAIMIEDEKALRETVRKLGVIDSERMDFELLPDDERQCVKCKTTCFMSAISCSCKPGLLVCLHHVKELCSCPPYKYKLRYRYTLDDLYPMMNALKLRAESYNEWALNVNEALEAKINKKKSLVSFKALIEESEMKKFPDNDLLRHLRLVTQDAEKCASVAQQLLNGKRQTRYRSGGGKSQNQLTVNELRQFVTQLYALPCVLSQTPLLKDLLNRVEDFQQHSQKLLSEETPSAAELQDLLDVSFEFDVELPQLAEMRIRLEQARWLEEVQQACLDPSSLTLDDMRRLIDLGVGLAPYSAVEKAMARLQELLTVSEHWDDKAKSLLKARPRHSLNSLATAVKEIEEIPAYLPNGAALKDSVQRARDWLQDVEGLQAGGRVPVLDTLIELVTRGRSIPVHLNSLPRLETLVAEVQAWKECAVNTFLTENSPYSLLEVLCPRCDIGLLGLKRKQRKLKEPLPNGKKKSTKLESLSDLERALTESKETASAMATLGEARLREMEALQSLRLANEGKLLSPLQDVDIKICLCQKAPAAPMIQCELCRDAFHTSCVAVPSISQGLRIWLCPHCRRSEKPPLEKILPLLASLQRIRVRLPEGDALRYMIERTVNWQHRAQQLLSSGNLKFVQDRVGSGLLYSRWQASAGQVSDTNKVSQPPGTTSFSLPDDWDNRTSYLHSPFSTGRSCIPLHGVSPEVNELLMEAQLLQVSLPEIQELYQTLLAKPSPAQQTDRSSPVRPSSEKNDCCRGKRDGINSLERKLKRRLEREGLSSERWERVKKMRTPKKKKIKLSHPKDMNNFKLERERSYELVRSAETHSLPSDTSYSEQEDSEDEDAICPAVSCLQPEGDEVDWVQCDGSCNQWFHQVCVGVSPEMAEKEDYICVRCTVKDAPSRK
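Compound dilutions met 200 nM (final) KDM5BΔAP for 10 min at room temperature before substrate addition. The substrate mix held 12.5 µM H3K4me3 with cofactors 25 µM α-ketoglutarate and 50 µM Fe²⁺. NADH signal gain over 30 min defined activity.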
Starred values were filed as active, the others as inactive; i = inactive. Potency is the fitted concentration of half-maximal effect.

SMILES | KDM5B inhibitor
O=C(NC1CCCCC1C(F)(F)F)c1ccc2ncsc2c1 (stereo not given) | i
Cc1ccc2nc(-c3ccccc3)cc(C(=O)Nc3ccccn3)c2c1 | i
Cc1ccc(S(=O)(=O)c2nnn3c2nc(NCc2ccccc2Cl)c2sccc23)cc1 | i
CCC(C)NC(=O)c1ccc(-c2cccc(C#N)c2)o1 (stereo not given) | 25µM*
COc1ccccc1C(=O)N1CCn2c(nn(-c3ccc(C(F)(F)F)cc3)c2=O)C1 | 79µM*
CN(Cc1cccs1)C(=O)CSc1nc2ccsc2c(=O)n1C | i
COC(=O)CSc1n[nH]c(=O)c2cc(-c3ccc(OC)c(OC)c3)nn12 | i
O=C(c1ccco1)N1CCCC(c2nn[nH]n2)C1 (stereo not given) | 22µM*
c1ccc(-c2cnc3n[nH]c(-c4ccc5c(c4)OCO5)c3n2)cc1 | i
COc1ccc(CC(=O)N2CCc3nc(-c4cccnc4)[nH]c3C2)cc1 | i
CCc1nc(-c2c3n(c(=O)n(Cc4cc(=O)n5ccccc5n4)c2=O)CCCC3)no1 | 22µM*
CC1=C(C(=O)Nc2ccccc2C)C(c2ccc(C(F)(F)F)cc2)n2ncnc2N1 (stereo not given) | i
CCCCOc1ccc(C(=O)OCC(=O)c2cccs2)cc1 | i
COc1cc(CCC(=O)NCc2ccoc2)cc(OC)c1 | i
COc1cc(-c2nc3n(n2)C(c2ccccc2)C2=C(CCCC2=O)N3)cc(OC)c1OC (stereo not given) | i
O=C1NCc2ccccc2CC12CCN(Cc1ccsc1)CC2 | i
Cc1noc(C)c1-c1cc2cc(C(C)C)oc2c(-c2c(C)noc2C)n1 | i
COc1cc(C)c2c(c1C)C[C@H](C(C)C(=O)NCc1ccco1)CC2 (stereo not given in full) | 35µM*
O=C(Nc1ccc(Cl)c(C(F)(F)F)c1)c1c(Cl)cccc1Cl | i
COc1ccccc1C(=O)NCc1nnc2cc(-c3nc(C(C)C)no3)ccn12 | 22µM*
O=C(NC1CCCCC1)N1CCCC(c2nn[nH]n2)C1 (stereo not given) | i
CC(=O)Nc1cccc(-c2csc(Nc3ccccc3C)n2)c1 | i
C[S+](=O)([O-])c1ccc(-c2cc(-c3cccnc3)c3cncn3c2)cc1 | 40µM*
CC(=O)c1ccc(C(=O)Nc2ccc(SC3CCCC3)cc2)s1 | i
O=C(NCCc1c[nH]c2ccc(F)cc12)C1CC(=O)N(c2n[nH]c3ccccc23)C1 (stereo not given) | i
SMILES | KDM5B inhibitor
CCN1CCN(C(=O)C2CC(C)=C(C)CC2C(=O)O)CC1 (stereo not given) | i
CC(C)C(=O)/C=C(\N)C(Cl)(Cl)Cl | i
O=C(CCC[C@@H]1[C@H]2CCCN3CCC[C@@H](CN1C(=O)c1ccccc1)[C@@H]23)NCCN1CCCCC1 | i
CN(C)C[C@@H]1CN(c2ccccn2)C[C@H]1NC(=O)Cn1c(=O)oc2ccccc21 | 22µM*
CCCOc1ccc(NC(=O)CC2SCCNC2=O)cc1 (stereo not given) | i
Cc1cccc(CN2C(=O)CN(S(C)(=O)=O)CC2(C)C(=O)NCc2ccc(F)cc2)c1 (stereo not given) | i
Cc1ccc(-c2nc(C(=O)NCc3ccc(F)cc3Cl)no2)cc1 | i
Cc1cc(C)c2c(C(=O)N3CCN(C)C4(CCN(C)CC4)C3)cc(C)nc2c1 | 25µM*
Cn1cc(CN2CCC3(CC2)COc2ccccc2C(=O)N3)cn1 | i
Cc1ccc(C(=O)NC2CCN(c3nc4ncccc4o3)CC2)cc1 | 35µM*
COc1ccc(C(C)=O)cc1CN1CCCC1 | i
O=S(=O)(c1ccc2oc(Nc3cccc(F)c3)nc2c1)N1CCCCC1 | i
COc1cc(CNC(=O)c2ccc3cn[nH]c3c2)cc(OC)c1OC | i
COc1cccc(Oc2cnc(N)nc2-c2ccc(OCc3ccccc3)cc2O)c1 | i
COc1ccccc1CCC(=O)Nc1cccc(-c2nnc3n2CCCC3)c1 | i
Cc1cccc(-c2nc3cc(C)ccc3cc2CN2CCN(CCCO)CC2)c1 | i
NC(=O)c1nn(CC(=O)Nc2cccc3cccnc23)c(=O)c2ccccc12 | i
CC(=O)Nc1cccc(NC(=O)CS(=O)(=O)c2cn(CC(=O)N3CCOCC3)c3ccccc23)c1 | i
CCC(=O)N1Cc2ccccc2CC2(CCN(Cc3ccccn3)CC2)C1 | i
COc1cc(-c2ccnc(-c3nnc(C)n3Cc3ccccc3)c2)ccn1 | i
Cc1ccc(C(=O)C(OC(=O)c2sccc2C)c2ccc(C)cc2)cc1 (stereo not given) | i
CCCCOCCCNC(=O)Cn1nc(C)c2ccccc2c1=O | i
Cn1c(=O)c2c(ncn2Cc2cccc(Br)c2)n(C)c1=O | i
Cc1cn2nc(C(=O)Nc3ccc(C(F)(F)F)cc3)cc2c(N2CCSCC2)n1 | 28µM*
COc1ccc(-c2cc3c(ccn3C)c(C(=O)NCc3c(C)cc(C)[nH]c3=O)n2)cc1 | i
SMILES | KDM5B inhibitor
CCOC(=O)c1c(C)c(CCC(=O)NCCN2CCCCC2)c(C)n1C | i
O=C(c1ccc(Br)cc1)N1CCc2[nH]nc(C(=O)N3CCOCC3)c2C1 | i
CC(C)c1ccc(CNC(=O)c2ccc(N3CCCC3)c(NC(=O)NCc3ccc(F)cc3)c2)cc1 | i
COCC(=O)N1CCC(Oc2ccc(C(=O)NCCN3CCNC3=O)cc2)CC1 | i
COc1ccc(-c2nnc(SCC(=O)N3CCCCC3)o2)cc1 | i
Cc1cccc(C(=O)NCc2nnc3cc(-c4nc(C)no4)ccn23)c1 | 25µM*
CC(C)c1ccc(NC(=O)CSc2nc3ncccc3[nH]2)cc1 | i
Cc1ccc(C)c(C(=O)OCC(=O)NC2CCCC2)c1 | i
O=C1c2cnc(-c3ccc(Oc4ccccc4)cc3)nc2OCCN1CC1CC1 | 35µM*
CC1(CCCCc2ccccc2)COc2ccc(C(=O)NC3CC3)cc2N1 (stereo not given) | 28µM*
CC(C)Cc1nc2nccc(-c3ccsc3)n2n1 | 28µM*
COc1cc2c(cc1CN1CCN(c3ccc(C#N)cc3)C(=O)C1)CCC2 | 32µM*
CCN(c1ccc(-c2csc(-c3ccsc3)n2)cc1)S(C)(=O)=O | i
CCc1ccc(NC(=O)C2=C(C)NC(Nc3nc4ccccc4o3)=NC2c2ccccc2)cc1 (stereo not given) | i
COc1ccc(C(=O)OCc2nc(-c3ccc(F)cc3)no2)cc1S(=O)(=O)N1CCCCC1C (stereo not given) | i
O=C(c1ccn(C(F)F)n1)N1CCc2nc(-c3ccc(Cl)cc3)[nH]c2C1 | i
O=C(NC[C@H]1O[C@@H](CC(=O)N2CCN(c3ccccc3)CC2)[C@H](O)[C@@H]1O)c1ccccc1 | i
N#Cc1ccc(CN2CCCC3(C2)NC(=O)c2ccccc2O3)cc1 (stereo not given) | i
CCOC(=O)c1cccc(NC(=O)c2ncoc2-c2ccc(OC)c(OC)c2)c1 | i
CS(=O)(=O)N1C[C@H]2CCN(C(=O)c3ccc4[nH]ccc4c3)C[C@H]21 | i
Clc1cccc(-c2nnc3sc(Cn4cccn4)nn23)c1Cl | i
CCN(CC)S(=O)(=O)c1ccc(=O)n(CCOc2ccc(C#N)cc2)c1 | i
Cc1ccn2cc(C(=O)N3CCN(c4cccc(Cl)c4)CC3)nc2c1 | i
O=C(Nc1ccccc1C(=O)NCc1ccccc1)c1cccnc1 | i
CCCOc1c(OC)cccc1C1CC(=O)Nc2c1c(C)nn2-c1ccc(Cl)nn1 (stereo not given) | i

Source: PubChem BioAssay
